According to ChEMBL document CHEMBL3988442, “University of Dundee, Small-Polar-MMV Screening Library” (2021):
About 13,000 (27%) of roughly 48,000 compounds showed an effect of 50% or more. The list shows a part of the results.

Tested on: Wolbachia pipientis
Assay: Anti-Wolbachia Cell-Based Screen
Format: functional
Parameters: scale not given: in the data most compounds retested in dose-response had high values
Details: 5 µM

Compared with `CCN1CCN(CC(O)c2ccc(Br)cc2)CC1` (stereo not given), `CC(C)(C)NC(=O)CN1CCCN(Cc2ccc(C#N)cc2)CC1` is lower in “Percent Effect” value: 16.45% for the first, 13.98% for the second.

Going from `CS(=O)(=O)N1CC[C@@H]2[C@@H]1CCN2Cc1ccc2c(c1)OCO2.O=C(O)C(F)(F)F` to `CCN(Cc1ccc2c(c1)OCO2)C(=O)c1ccc(C)[nH]c1=O`, the “Percent Effect” value rises from -17.32% to -8.548%.

First: O=C(C1CC1)N1CCN(c2ccc(-n3cncn3)nn2)CC1
Second: O=C(Cc1csc(-c2ccco2)n1)N1CCN(c2cnccn2)CC1
The “Percent Effect” value of the first is lower: 7.785% for the first, 16.12% for the second.

Going from `O=C(NS(=O)(=O)c1ccc2c(c1)OCCO2)c1ccc(Br)cc1F` to `Cc1oc(C)c(C(=O)NS(=O)(=O)c2ccc3c(c2)OCCO3)c1Br`, the “Percent Effect” value rises from -2.402% to 78.36%.

Going from `Cc1oc(C)c(C(=O)NS(=O)(=O)c2ccc3c(c2)OCCCO3)c1C` to `CC(C)(C)N1CC(c2ncc(-c3ccc4c(c3)OCCO4)[nH]2)CC1=O` (stereo not given), the “Percent Effect” value falls from 0.6682% to -4.995%.

First: CCNC(=O)CN(Cc1ccoc1)C1CCCCC1
Second: COCCN(C(=O)c1c[nH]c2ncccc12)C1CCCC1
The “Percent Effect” value of the first is lower: -9.878% for the first, 6.84% for the second.

First: CCN1CCC(NC(=O)CN2CCc3c(ncn3C3CC3)C2)CC1
Second: CCN1CCC(NC(=O)CN2CCc3c(ncn3C)C2)CC1
The “Percent Effect” value of the first is higher: 104% for the first, -0.1158% for the second.

First: CCN1CCC(NC(=O)CN2CCc3c(nc(C4CC4)n3C)C2)CC1
Second: O=C(CN1CCc2c(ncn2C2CC2)C1)NC1CC1
The “Percent Effect” value of the first is higher: -1.72% for the first, -2.463% for the second.

Going from `O=C(CCN1CCc2c(ncn2C2CC2)C1)NC1CCCC1` to `O=C(CN1CCc2c(ncn2C2CC2)C1)NC1CCOCC1`, the “Percent Effect” value rises from 116.5% to 127.5%.

Going from `OC(CN1CCOCC1)CN1CCc2c(ncn2C2CC2)C1` (stereo not given) to `OC(COc1ccccc1)CN1CCc2c(ncn2C2CC2)C1` (stereo not given), the “Percent Effect” value falls from 4.204% to -5.117%.

Compared with `O=C(CN1CCc2c(ncn2C2CC2)C1)NC1CCN(C2CC2)CC1`, `N#CC1(NC(=O)CN2CCc3c(ncn3C3CC3)C2)CCCC1` is lower in “Percent Effect” value: 121.2% for the first, -4.395% for the second.

Compared with `N#Cc1ccc(OCCN2CCc3c(ncn3C3CC3)C2)cc1`, `CC(=O)N1CCN(C(=O)CN2CCc3c(ncn3C3CC3)C2)CC1` is higher in “Percent Effect” value: 2.68% for the first, 17.74% for the second.

First: O=C(C[S+]([O-])Cc1ccc(F)cc1Cl)N1CCc2sccc2C1 (stereo not given)
Second: Cc1ccc(C(=O)N(Cc2ccc(F)cc2F)C2CC2)c(=O)[nH]1
The “Percent Effect” value of the first is higher: -9.716% for the first, -11.26% for the second.

First: Cc1cc2n(n1)CC(CNC1CCN(Cc3ccccn3)CC1)CN2 (stereo not given)
Second: CC(C)Cc1noc(CN2CCC(NC(=O)c3cccs3)CC2)n1
The “Percent Effect” value of the first is lower: 3.925% for the first, 5.621% for the second.

First: O=C(N[C@@H]1CN(c2ncccn2)[C@@H]2CCCO[C@@H]21)c1cscn1
Second: O=C(N[C@@H]1CN(c2ncccn2)[C@@H]2CCCO[C@@H]21)c1cnccn1
The “Percent Effect” value of the first is higher: -1.481% for the first, -12.54% for the second.

Compared with `O=C(N[C@@H]1CN(Cc2ccco2)[C@@H]2CCCO[C@@H]21)c1cscn1`, `NC(=O)N1C[C@H](NC(=O)c2cscn2)[C@@H]2OCCC[C@@H]21` is lower in “Percent Effect” value: 106.9% for the first, 101.9% for the second.

Going from `CCOc1cc(CNCCCn2ccnc2)cc(Cl)c1OCC` to `CCOc1cc(CN2CCCC2)ccc1Oc1cccc(C#N)n1`, the “Percent Effect” value rises from -4.315% to -4.025%.

First: CCOC(C)c1noc(CN2CCN(Cc3ccno3)CC2)n1 (stereo not given)
Second: COCCN1CCCC(O)(CN2CCN(c3ccncc3C)CC2)C1=O (stereo not given)
The “Percent Effect” value of the first is lower: -9.724% for the first, -3.963% for the second.

Going from `CN(Cc1cc(-c2ccncc2)no1)C(=O)[C@@H]1CSCN1C` to `Cc1ncsc1C(=O)N(C)Cc1ccc(Br)o1`, the “Percent Effect” value rises from 2.417% to 23.63%.

Going from `O=C(CCC1CCCO1)N1CCc2nc(-c3cnccn3)nc(O)c2C1` (stereo not given) to `COCC(=O)N1CCc2nc(-c3cnccn3)nc(O)c2C1`, the “Percent Effect” value falls from 116.1% to 104.8%.

Compared with `CS(=O)(=O)N1CCN(C(=O)CCC2CCCO2)CC1` (stereo not given), `CS(=O)(=O)NC1CCN(C(=O)CCC2CCCO2)CC1` (stereo not given) is higher in “Percent Effect” value: 1.133% for the first, 10.42% for the second.

Going from `COCC(=O)N1CCc2nc(C(=O)Nc3cccnc3)sc2CC1` to `Cc1nc(CC(=O)N2CCc3nc(-c4cnccn4)nc(O)c3C2)cs1`, the “Percent Effect” value rises from 1.921% to 88.77%.

Compared with `O=C(c1ccccn1)N1CCc2nc(-c3cnccn3)nc(O)c2C1`, `O=C(c1cnccn1)N1C[C@@H](c2ccccc2)[C@@]2(CCNC2=O)C1` is lower in “Percent Effect” value: -8.53% for the first, -14.79% for the second.

First: CC(C)(CC(=O)N(CC(N)=O)C1CCCC1)c1ccccc1
Second: CN(C(=O)CNC(=O)CC(C)(C)C)C1CCN(c2ccccn2)CC1
The “Percent Effect” value of the first is lower: -10.15% for the first, 12.99% for the second.

Compared with `CC(C)(CN)NS(=O)(=O)c1cccc(F)c1F.Cl`, `CC(C)NS(=O)(=O)c1cc(C(=O)O)cc(-c2ccc(CN(C)C)cc2)c1` is lower in “Percent Effect” value: -6.445% for the first, -14.22% for the second.

First: C=Cc1cccc(CN2C[C@H]3CC[C@@H]2CN(Cc2c(C)noc2C)C3)c1
Second: Cc1ccc(C(=O)N(C)Cc2c(C)noc2C)c(=O)[nH]1
The “Percent Effect” value of the first is lower: -8.639% for the first, 0.555% for the second.

First: Cc1nc(CN(C)C(=O)CNC(=O)c2ccc(C#N)cc2)cs1
Second: COC(=O)NCC(=O)N(C)Cc1csc(C)n1
The “Percent Effect” value of the first is higher: 6.778% for the first, 0.6719% for the second.

Compared with `Cc1ccc(C(=O)N(C)Cc2csc(Br)c2)c(=O)[nH]1`, `Cc1ccc(C(=O)N(C)Cc2ccc(Br)s2)c(=O)[nH]1` is higher in “Percent Effect” value: 125.8% for the first, 139.4% for the second.

Compared with `Cc1ccc(C(=O)N(Cc2ccc(F)cc2)C2CC2)c(=O)[nH]1`, `Cc1ccc(C(=O)N(C)Cc2ccc(Br)o2)c(=O)[nH]1` is higher in “Percent Effect” value: -2.478% for the first, 131.8% for the second.

Going from `Cc1ccc(C(=O)N(C)Cc2csc(C)n2)c(=O)[nH]1` to `Cc1ccc(C(=O)NCC(O)c2ccc(Cl)s2)c(=O)[nH]1` (stereo not given), the “Percent Effect” value falls from 127.5% to -29.35%.

Going from `CNc1ccnc(N2C[C@@H](C)[C@](O)(C3CCC3)C2)n1` to `Cl.O=C(CCC1CCCC1)NCCn1nc(C2CCNC2)c2nccnc21` (stereo not given), the “Percent Effect” value falls from -0.8884% to -7.206%.

Going from `COCCC(=O)NCCn1nc(C2CCNC2)c2cccnc21.Cl` (stereo not given) to `CC(C)CC(=O)NCCn1nc(C2CCNC2)c2cccnc21.Cl` (stereo not given), the “Percent Effect” value falls from 104.9% to 97.32%.

Compared with `CNc1ncc(CN(C)C(=O)c2ccccc2C2CCNC2)cn1` (stereo not given), `Cc1cccnc1[C@H](C)NC(=O)c1cccc(CC2CCNCC2)c1` is lower in “Percent Effect” value: -12.29% for the first, -20.86% for the second.

Going from `CC(C)(C)CC(=O)NCCn1nc(C2CCNC2)c2cccnc21.Cl` (stereo not given) to `CC(C)(C)CC(=O)Nc1ncn(CC(=O)NCc2ccccc2)n1`, the “Percent Effect” value falls from 117.2% to 0.2654%.

Going from `Cc1cc(CNC(=O)Nc2ccc(C(=O)NC3CC3)cc2)no1` to `Cc1cc(CC(=O)NCC(O)c2ccc(OC(F)F)cc2)n[nH]1` (stereo not given), the “Percent Effect” value falls from 1.867% to -1.889%.

First: CC(C)(O)CCc1cccc(C(=O)N2CCC3(CCO3)CC2)c1
Second: CC(C)(O)CCc1cccc(C(=O)N2CCC3(CCOCC3)CC2)c1
The “Percent Effect” value of the first is higher: 8.25% for the first, -3.198% for the second.

First: CO[C@H]1C[C@@H](O)C12CCN(C(=O)c1cccc(CCC(C)(C)O)c1)CC2
Second: CC(C)(O)CCc1cccc(C(=O)N2CCC[C@H]2CN2CCCC2)c1
The “Percent Effect” value of the first is lower: -1.029% for the first, 96.29% for the second.

First: CC(C)(O)CCc1cccc(C(=O)NCCC2CCOC2)c1 (stereo not given)
Second: CC(=O)NCCC1CCCCN1C(=O)c1cccc(CCC(C)(C)O)c1 (stereo not given)
The “Percent Effect” value of the first is lower: -27.94% for the first, 90.48% for the second.

Compared with `CCc1nnc(SCC(=O)Nc2cc(C(C)(C)C)nn2C)[nH]1`, `COc1ccc(C(C)(C)C(=O)NCc2n[nH]c(=O)[nH]2)cc1` is lower in “Percent Effect” value: -3.815% for the first, -12.5% for the second.

Compared with `COc1cc(CNC(=O)NCc2c(C)cc(C)[nH]c2=O)ccc1C`, `CCNC(=O)NCc1cnn(-c2ccc(F)cc2F)c1` is lower in “Percent Effect” value: 1.509% for the first, -2.386% for the second.

Going from `Cl.Nc1ncc(-c2csc(NC(=O)C[C@H]3COCCN3)n2)cn1` to `CNc1ncc(-c2csc(NC(=O)C[C@H]3COCCN3)n2)cn1.Cl`, the “Percent Effect” value falls from 103.3% to 71.35%.

First: CC(C)Nc1ncc(-c2csc(NC(=O)C[C@H]3COCCN3)n2)cn1
Second: O=C(CC1COCCN1)NCCc1noc(-c2ccccc2)n1 (stereo not given)
The “Percent Effect” value of the first is higher: 64.22% for the first, -6.645% for the second.

Compared with `Cc1nsc(NC(=O)NC2CCCOC2)n1` (stereo not given), `O=C(CC1COCCN1)NCCc1nc(-c2ccccn2)no1` (stereo not given) is higher in “Percent Effect” value: -39.42% for the first, -14.35% for the second.

First: O=C(CC1COCCN1)NCCc1nc(Cc2ccccc2)no1 (stereo not given)
Second: Cc1ccc(CN2CCNC(=O)C2CC(=O)NCc2n[nH]c(C)n2)cc1 (stereo not given)
The “Percent Effect” value of the first is higher: 18.61% for the first, 3.294% for the second.

Compared with `Cc1ccccc1-c1noc(CNc2ccc(F)cc2OCCO)n1`, `Cc1ccnc(NCc2cccc(OCCN3CCOCC3)c2)n1` is lower in “Percent Effect” value: 17.52% for the first, 10.24% for the second.

First: CS(=O)(=O)c1ccc(CN2C[C@@H]3OCC(=O)N(CC(N)=O)[C@@H]3C2)cc1
Second: CN(C)c1ccc(CC(=O)N2C[C@H](C3CC3)[C@@H](N)C2)cc1
The “Percent Effect” value of the first is higher: 4.5% for the first, -4.487% for the second.

Compared with `CCS(=O)(=O)N1C[C@@H](c2ccccc2)[C@@]2(CCNC2=O)C1`, `CCCS(=O)(=O)N1C[C@@H](c2ccccc2)[C@@]2(CCNC2=O)C1` is higher in “Percent Effect” value: 107.9% for the first, 108.5% for the second.

Compared with `Cc1ccc(CN2C[C@@H](c3ccccc3)[C@@]3(CCNC3=O)C2)o1`, `O=C1NCC[C@]12CN(Cc1ccco1)C[C@H]2c1ccccc1` is lower in “Percent Effect” value: 33.3% for the first, 13.69% for the second.

First: COc1ccc2c(c1)s/c(=N\C(=O)CSCC(=O)Nc1nccs1)n2C
Second: Cc1n[nH]cc1CNCc1cccc(OCC(F)(F)F)c1.Cl
The “Percent Effect” value of the first is higher: -4.566% for the first, -11.93% for the second.

Going from `N#CCCN(CC1CC1)S(=O)(=O)c1cccc(Cl)c1` to `Cc1nc(CNCc2cccc(OC34CCCN(CC3)C4)c2)n[nH]1` (stereo not given), the “Percent Effect” value rises from -14.4% to 113.3%.

First: CC(=O)c1cccc(-c2c[nH]c(C)n2)c1
Second: Cc1nc(CNCc2ccc(OC34CCCN(CC3)C4)cc2)n[nH]1 (stereo not given)
The “Percent Effect” value of the first is lower: -8.634% for the first, 103.3% for the second.

First: Cc1cnccc1CNCc1ccc(OC23CCCN(CC2)C3)cc1 (stereo not given)
Second: O=c1[nH]nc(CNCc2ccc(OC34CCCN(CC3)C4)cc2)[nH]1 (stereo not given)
The “Percent Effect” value of the first is higher: 106.9% for the first, 93.23% for the second.

In the case of `CCN1CCCC(O)(CNCc2ccncc2)C1` (stereo not given), the “Percent Effect” value is reported as 6.912%.
